Compound activity as filed in PubChem.
INS promoter inh: TRM-6 insulin promoter activity inhibition. TRM-6 cells (human fetal islet line), insulin promoter-eGFP reporter, imaging; reporter expression induced with tamoxifen. inhibition, % at 2 µM. actives 0.9% (n = 130,000);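 active means inhibition above the mean plus 3 SD, with well images judged a real hit on visual review, cut at about 60% in these data, passing the limit was not always enough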
Efa HMGR inh: blocks class II HMG-CoA reductase of Enterococcus faecalis; purified E. faecalis HMGR, NADPH absorbance 340 nm kinetic; inhibition, % at 10 µM; actives 0.41% (n = 190,000);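 active means inhibition above a set limit, the median over all tested compounds plus 3 SD, cut at about 9.5% in these data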;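 further: enzyme runs in reverse so mevalonate oxidation gives rising NADPH absorbance; 0% = complete reaction with DMSO and 100% = background rate lacking mevalonate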
Autophagy mod: modulators of autophagy; MEF GFP-LC3 puncta imaging; test concentration mostly 10 µM; calls only at 10 µM (by protocol); actives 0.98% (n = 190,000);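 active means percentage of spot-positive cells more than 3 SD above its plate mean, without a fluorescence outlier flag or 80% toxicity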;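 further: spot-positive cell cutoff set from DMSO-treated cells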
Insulin prom up: MIN6 insulin promoter up-regulation; MIN6 insulin promoter-GFP reporter, high-content imaging; stronger effect = higher value; z-score at 5 µM; actives 0.3% (n = 190,000);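 active means z-score above 3 at 5 µM with at least 500 cells counted in the well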
* = called active by the depositor; i = inactive; ? = inconclusive; / = no result shown; + = active, no number; ! = not confirmed by another sample. A selection: hits, their analogues and other compounds. The true share with any hit is near 1.9%.

SMILES | INS promoter inh | Efa HMGR inh | Autophagy mod | Insulin prom up
COc1ccc(NS(=O)(=O)c2cc(NC(=O)c3nc4nc(C)cc(C)n4n3)ccc2C)cc1 | / | -9 | + | 1
O=C(Cn1ncc2ccccc21)N1CCN(c2cccc(C(F)(F)F)c2)CC1 | -18 | 18* | i | /
CC(=O)Nc1ccc(NS(=O)(=O)c2cc([N+](=O)[O-])ccc2C)cc1 | 24 | -5 | i | 1.3
CCN1CCCC1CNC(=O)c1cc2c(-c3ccc(Cl)cc3)nn(C)c2s1 (configuration not stated) | / | -2 | + | -1.9
Cc1cc(=O)[nH]c(N/N=C/c2ccc(N(C)C)cc2)n1 | / | 14* | i | -0.3
CC/C=C/C(=O)N1CC2(CC(c3cccc(NC(=O)COc4ccc(Cl)cc4)c3)=NO2)C[C@H]1C(N)=O (some centres not stated) | / | / | / | 0.21
Cc1cccc(NC(=S)N(Cc2ccc(Cl)cc2)Cc2ccc(C(=O)O)cc2)c1 | / | -2 | + | -0.78
CCOC(=O)c1cc(C(C)C)sc1NC(=O)COC(=O)CCS(=O)(=O)c1ccccc1 | 60* | -3 | i | 0.3
COc1cccc2c3c(c(C)nc12)CCN3c1ccccc1 | 0 | -3 | + | /
CC(=O)Nc1ccc2c(CSc3nnc(N)s3)cc(=O)oc2c1 | / | / | / | -0.49
Cn1ncc(N=Cc2ccccc2)c1C(N)=O | / | 1 | i | /
O=C(NCCO[N+](=O)[O-])c1cccnc1 | / | 1 | / | 1.1
CCOC(=O)c1sc2nc(-c3cccnc3)ccc2c1N | 71* | -5 | i | -0.21
C=CCN1C(=O)/C(=C2/Sc3ccc(OC)cc3N2C)SC1=Nc1ccccc1 | / | -1 | i | -0.16
O=C(OCCNc1ccc(C(F)(F)F)cc1[N+](=O)[O-])c1cc2ccccc2oc1=O | / | / | / | 1.2
CCOc1cc(NC(=S)NCCCN2CCOCC2)c(OCC)cc1NC(=O)c1cccs1 | -21 | -5 | + | -0.01
O=C(COC(=O)/C=C/c1ccco1)NCc1ccc2c(c1)OCO2 | / | -4 | i | -0.14
O=C(NCc1ccncc1)/C(=C/c1cccc([N+](=O)[O-])c1)NC(=O)c1ccccc1 | / | / | / | -0.08
CC1CN(Cc2nc3c(c(=O)n(C)c(=O)n3C)n2CCc2ccccc2)CC(C)O1 (configuration not stated) | 76* | / | i | /
COc1ccc(C(CC(=O)c2ccccc2)CC(=O)c2ccccc2)cc1OC | / | 1 | i | -0.67
COc1ccc2c(c1)c(CC(=O)OCC(N)=O)c(C)n2C(=O)c1ccc(Cl)cc1 | / | / | / | -0.39
COC(=O)C1=C(C)NC(=O)CC1c1ccccc1 (configuration not stated) | 16 | 1 | i | 0.55
CCOC(=O)C1CCN(C(=O)CSc2n[nH]c(=O)[nH]c2=O)CC1 | 81* | -6 | i | 0.3
COc1ccc(N/N=C(\C=N\O)C(=O)c2ccc(OC)cc2)cc1 | -25 | -3 | + | -0.68
CCC(C)(C)n1nnnc1C(C(C)C)N1CCSCC1 (configuration not stated) | -52 | -2 | + | -0.25
SMILES | INS promoter inh | Efa HMGR inh | Autophagy mod | Insulin prom up
CCOc1ccccc1N(CC(=O)Nc1ccc2c(c1)OCCO2)S(C)(=O)=O | 82* | -11 | i | -1.3
O=c1oc(-c2cccs2)nc2sc3c(c12)CCCC3 | 68* | -2 | i | 0.56
COc1ccc(/C=C/c2cc(C(F)(F)F)on2)cc1 | / | / | / | -0.12
Cc1cccc2sc(NNC(=O)c3ccc4c(c3)OCCO4)nc12 | 0 | 2 | i | 3.4*
COC(=O)c1cc(=O)n(CCc2ccc(OC)c(OC)c2)c(=Nc2ccc(F)c(Cl)c2)s1 | / | 2 | i | -0.49
Cc1ccc(-c2[nH]ncc2/C=N/n2c(COc3ccccc3)nc3ccccc3c2=O)cc1 | / | 3 | + | -0.73
O=C(CC12CC3CC(CC(Br)(C3)C1)C2)OCCN1CCCCC1 | -38 | 4 | + | 0.1
Cn1c(=O)c2c(nc(NCc3ccccc3)n2CCCc2ccccc2)n(C)c1=O | -253 | -2 | i | -0.89
COc1cc2c(cc1OC)C1=CC(=O)C(=O)N1C(C)(C)C2 | / | -7 | + | /
c1ccc(-c2nnc3n2-c2ccccc2SC3)cc1 | / | / | / | -0.08
CC1(C)c2ccccc2N2CC(=O)NC21/C=C/c1ccco1 (configuration not stated) | 0 | -6 | i | 3.3*
Cc1ccc(S(=O)(=O)N2CCC(C(=O)N3CCC[C@H]3C(=O)NCc3ccco3)CC2)cc1 | -12 | -10 | + | -0.04
Cc1cc(C)nc(N/N=C/c2cc3c(cc2[N+](=O)[O-])OCO3)n1 | 8 | -6 | i | -1.1
CN(C)S(=O)(=O)c1cccc(C(=O)Nc2ccc(S(=O)(=O)N3CCCC3)cc2)c1 | / | 14* | i | -0.55
Cc1cc(C)n2nc(N)c(N=Nc3cccc(Cl)c3)c2n1 | 62* | -3 | i | -0.65
Cc1[nH]nc2c1C(c1cccs1)C1=C(CC(C)(C)CC1=O)N2 (configuration not stated) | 35 | 0 | i | /
CC/C(C)=N/Oc1nc(C)cc(C)n1 | / | / | / | 0.62
Cn1c(C(=O)NC2CC2)cc(=O)n(C)c1=O | / | -4 | i | 0.06
O=C(O)CSc1cc(NS(=O)(=O)c2cccc([N+](=O)[O-])c2)c2ccccc2c1O | / | / | / | -0.35
COc1ccc(-c2csc(/C(C#N)=C/Nc3cc4oc5ccccc5c4cc3OC)n2)cc1 | -35 | -2 | + | /
COc1ccccc1-n1c(SCC(=O)N2CCc3ccccc32)nc2c(c1=O)SCC2 | / | -7 | i | /
COc1cc(/C=C2\SC(=S)N(Nc3ncc(C(F)(F)F)cc3Cl)C2=O)ccc1O | 49 | -1 | i | -0.21
O=C(Cc1nc(-c2ccc([N+](=O)[O-])cc2)cs1)Nc1ccccc1 | -193 | -2 | i | 8.6*
COc1ccc(Cn2c(SCc3cc(C)ccc3C)nc3cc(OC)c(OC)cc3c2=N)cc1 | 3 | -3 | + | -0.8
O=C(C1=NN[C@@H]2C(=O)N(Cc3ccccc3)C(=O)[C@H]12)c1ccc([N+](=O)[O-])cc1 | / | / | / | -0.57
SMILES | INS promoter inh | Efa HMGR inh | Autophagy mod | Insulin prom up
CCCCCCCSc1nnc(N)s1 | / | / | / | 0.08
Cc1cc(NC(=O)c2cc(-c3ccc(C)s3)nc3ccccc23)no1 | / | 2 | i | 1.2
COc1ccc(OC)c(-n2c(SCC(=O)N3CCc4ccccc43)nc3c(c2=O)SCC3)c1 | 70* | 2 | i | -0.05
CCCN(CCC)C1=CC(=[N+]2CCCC2)CC(C)(C)C1 | -40 | -1 | i | ?
CC1(C)c2ccccc2N2CCC(=O)NC21/C=C/c1ccco1 (configuration not stated) | / | -3 | i | -0.61
O=C(CN1C(=O)c2ccccc2C1=O)Nc1ccc(Cl)cn1 | / | -3 | i | -0.2
Cc1cc(C)cc(Nc2c(F)c(F)c(F)c(F)c2C(=O)O)c1 | -8 | 9.6* | i | 0.4
CCOc1ccc(C(=O)NCC2CCCO2)cc1OCC (configuration not stated) | / | 13* | i | 1.2
COc1cccc2c1nc(C)c1cc(C)oc12 | / | 4 | i | 0.2
